Among all 5,500 compounds or so, about 2,000 (36%) were called active. Inconclusive results (about 18%) are left out. Cut-off read from the data, not from the text of the source: active = normalized growth mostly below about 0.91 (no sharp cut-off); inconclusive = no clear call, values can overlap the other calls; inactive = mostly above about 0.92. This is one part of the list.
Assay: chemical genetic growth profiling, strain panel (AID 1159580);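 note: tested at 20 µM; growth read once vehicle control cultures reached saturation at 30 °C; 1 = growth at the plate median or of vehicle wells; lower values mean less growth of the strain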
Conditions: growth OD
[1] = S. cerevisiae deletion strains, locus YDR150W, strain NUM1, active compounds read low
[2] = S. cerevisiae deletion strains, locus YPL055C, strain LGE1, active compounds read low
[3] = S. cerevisiae deletion strains, locus YPL241C, strain CIN2, active compounds read low

Measured: normalized growth

CSC(N)=NCCC[C@H](N)C(=O)O
inactive: S. cerevisiae deletion strains, locus YAL040C, strain CLN3, active compounds read low 1.1 | S. cerevisiae deletion strains, locus YCL061C, strain MRC1 (second series), active compounds read low 1.01 | [1] 1.02 | S. cerevisiae deletion strains, locus YDR363W, strain ESC2, active compounds read low 0.997 | S. cerevisiae deletion strains, locus YER002W, strain NOP16, active compounds read low 1.02 | S. cerevisiae deletion strains, locus YMR307W, strain GAS1, active compounds read low 1 | S. cerevisiae deletion strains, locus YNL175C, strain NOP13, active compounds read low 1.01 | S. cerevisiae deletion strains, locus YNL197C, strain WHI3, active compounds read low 1 | S. cerevisiae deletion strains, locus YNL224C, strain SQS1, active compounds read low 1 | S. cerevisiae deletion strains, locus YOR083W, strain WHI5 (second series), active compounds read low 1 | [2] 1 | [3] 1.01

COc1ccc(OC)c(S(=O)(=O)N2CCc3cc(OC)c(OC)cc3C2C)c1 (stereo unspecified)
inactive: S. cerevisiae deletion strains, locus YAL013W, strain DEP1, active compounds read low 1 | S. cerevisiae deletion strains, locus YBR229C, strain ROT2, active compounds read low 0.998 | S. cerevisiae deletion strains, locus YCL061C, strain MRC1, active compounds read low 0.994 | S. cerevisiae deletion strains, locus YDL101C, strain DUN1, active compounds read low 0.972 | S. cerevisiae deletion strains, locus YDL134C, strain PPH21, active compounds read low 0.992 | [1] 0.909 | S. cerevisiae deletion strains, locus YEL061C, strain CIN8, active compounds read low 0.998 | S. cerevisiae deletion strains, locus YGR078C, strain PAC10, active compounds read low 0.99 | S. cerevisiae deletion strains, locus YHR030C, strain SLT2, active compounds read low 0.996 | S. cerevisiae deletion strains, locus YHR087W, strain rtc3, active compounds read low 1.03 | S. cerevisiae deletion strains, locus YJL187C, strain SWE1, active compounds read low 1.01 | S. cerevisiae deletion strains, locus YJR043C, strain POL32, active compounds read low 0.973 | S. cerevisiae deletion strains, locus YJR075W, strain HOC1, active compounds read low 0.999 | S. cerevisiae deletion strains, locus YKL190W, strain CNB1, active compounds read low 0.984 | S. cerevisiae deletion strains, locus YLR039C, strain RIC1, active compounds read low 0.948 | S. cerevisiae deletion strains, locus YLR058C, strain SHM2 (second series), active compounds read low 1.02 | S. cerevisiae deletion strains, locus YLR085C, strain ARP6, active compounds read low 1.02 | S. cerevisiae deletion strains, locus YLR262C, strain YPT6, active compounds read low 1.02 | S. cerevisiae deletion strains, locus YML094W, strain GIM5, active compounds read low 1.03 | S. cerevisiae deletion strains, locus YMR219W, strain ESC1, active compounds read low 1 | S. cerevisiae deletion strains, locus YMR263W, strain SAP30, active compounds read low 1.01 | S. cerevisiae deletion strains, locus YNL153C, strain GIM3, active compounds read low 0.994 | S. cerevisiae deletion strains, locus YNL298W, strain CLA4 (second series), active compounds read low 0.993 | S. cerevisiae deletion strains, locus YNL322C, strain KRE1, active compounds read low 1 | S. cerevisiae deletion strains, locus YNR030W, strain Alg12, active compounds read low 1 | [2] 1.02 | [3] 0.996 | S. cerevisiae deletion strains, locus YPR135W, strain CTF4, active compounds read low 0.947 | S. cerevisiae strains, strain wild type, active compounds read low 0.972
